Bioassay records (PubChem)
A selection: hits, their analogues and other compounds. The true share with any hit is near 2.9%.
GLP1R cytotox – cytotoxic in the GLP-1 receptor inverse agonist counter-screen; HEK293 cAMP-luciferase reporter cells, luminescence, 24 h; hit rate 0.13% among 410,000; AID 624418; Potency, µM (series often up to 38.3 µM), actives largely listed as inhibitors;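 further: loss of luciferase light is scored as toxicity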
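Step one: seed cells (200 cells/uL, DMEM with 10% Nu serum, 1% pen-strep). Step two: 12-hour incubation at 37 deg C. Step three: pin 23 nL compound, incubate 24 hr. Step four: add luciferase reagent, read luminescence 12 min later.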
GLP-1R agonist – activates the human GLP-1 receptor; hit rate 0.007% among 380,000; HEK293 GLP-1R CRE-luciferase, luminescence, 4-6 h; cells express a hypersensitive GLP-1R form; P43220; Potency, µM (top dose mostly 45.6 µM), most hits filed as activators
Target sequence (P43220 whole entry, looked up): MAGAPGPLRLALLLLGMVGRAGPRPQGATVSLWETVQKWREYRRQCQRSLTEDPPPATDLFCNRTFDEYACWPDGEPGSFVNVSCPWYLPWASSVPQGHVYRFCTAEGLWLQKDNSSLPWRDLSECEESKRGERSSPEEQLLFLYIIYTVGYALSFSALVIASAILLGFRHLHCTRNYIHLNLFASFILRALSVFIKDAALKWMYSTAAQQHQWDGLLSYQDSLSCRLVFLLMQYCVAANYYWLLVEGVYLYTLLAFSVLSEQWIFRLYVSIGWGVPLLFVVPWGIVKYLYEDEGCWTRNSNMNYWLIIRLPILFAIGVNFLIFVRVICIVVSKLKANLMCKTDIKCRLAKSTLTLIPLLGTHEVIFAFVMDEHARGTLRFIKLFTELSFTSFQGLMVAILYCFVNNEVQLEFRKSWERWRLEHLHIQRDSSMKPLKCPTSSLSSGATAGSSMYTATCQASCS
LDHA inh – inhibitors of human lactate dehydrogenase A. activity change, % (values are at about 110 or 230 µM). purified LDHA, NADH/diaphorase-resazurin fluorescence; stronger effect = lower value. P00338. hit rate 0.15% among 480,000; in the data active means activity change below about -30%; inconclusive means mostly about -25% to -30%
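Human LDH5 at 2 nM final in Tris HCl pH 7.4 with 0.06 mM NADH and 0.2 mM pyruvate, reacted 5 minutes at room temperature. Remaining NADH coupled via diaphorase/resazurin; resorufin fluorescence read at 0 and 20 minutes, normalized to enzyme-free and DMSO wells.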
GLP-1R inv ag – inverse agonists of human GLP-1 receptor; HEK293 GLP-1R CRE-luciferase, luminescence, 24 h; GLP-1R form is constitutively active; P43220; hit rate 1.6% among 410,000; Potency, µM (top dose mostly 38.3 µM), most hits filed as inhibitors; further: nearly all actives have a fitted effect of over 55% in size
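HEK293 cells stably co-expressing constitutively active GLP-1R and a cAMP-responsive luciferase reporter were seeded in DMEM with 10% Nu serum, given compounds after 12 h, and incubated 24 h at 37 deg C. Luminescence was then read.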
ClpP mod – qHTS Assay for Activators of ClpP; hit rate 1.9% among 340,000; purified B. subtilis ClpP, FRET peptide cleavage, 20 min; Potency, µM (titrated, usually from 57.5 µM); AID 651965, 2013; ATP-dependent Clp protease proteolytic subunit (Bacillus subtilis (strain 168)), P80244; active means well fitted falling curve with a large enough effect; inconclusive means small, poorly fitted or top-dose-only effect; inactive means no such curve, though single readings can be large or run the other way; further: the source files actives as falling curves though it sought activators and does not explain the sign; nearly all actives have a fitted effect of over 65% in size
Target sequence (P80244 whole entry, looked up): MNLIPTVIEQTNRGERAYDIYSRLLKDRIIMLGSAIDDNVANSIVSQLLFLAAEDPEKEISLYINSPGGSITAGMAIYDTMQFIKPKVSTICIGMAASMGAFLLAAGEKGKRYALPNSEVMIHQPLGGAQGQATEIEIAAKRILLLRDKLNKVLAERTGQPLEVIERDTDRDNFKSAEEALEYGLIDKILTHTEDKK
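ClpP 10 microg/mL final, pH 8 Tris/KCl buffer with BSA, glycerol, Tween-20; compound pinned in; FRET-FV substrate; RT 20 min; Ex320/Em430; ΔFRET vs ADEP 5.8 microM, DMSO, no enzyme.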
p53 reactivator – mutant p53 re-activation in reporter cells; H1299 p53-A138V BP100-luciferase reporter, luminescence, 24 h; Potency, µM (series often up to 92.2 µM), hits mostly activators; hit rate 0.063% among 320,000; AID 504706; further: nearly all actives have a fitted effect of over 45% in size
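H1299 (p53-null), stable ts p53-A138V + BP100-Luc; 1000 cells/well, Opti-MEM/10% FBS; cpd 4 pt, 1:5; 24 h, 37 deg C, 5% CO2; detection reagent 10 min RT; luminescence.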
A number is an active result; – = inactive; ? = inconclusive; · = no result given; [ ] = dose if it differs, or a comment. Unless noted, the call rests on the fitted dose curve; in most records, active means well fitted curve in the direction sought with a large enough effect; inconclusive means small, poorly fitted or top-dose-only effect, or another doubt; inactive means no such curve, though single readings can be large; an effect the other way counts as inactive or inconclusive.

SMILES | GLP1R cytotox | GLP-1R agonist | LDHA inh | GLP-1R inv ag | ClpP mod | p53 reactivator
Cc1cc2cc(CN(CCN(C)C)C(=S)NCc3ccco3)c(=O)[nH]c2cc1C | – | – | – | ? | · | –
COc1ccc(CN(C)C(=O)C2CC(=O)N(c3ccc4c(c3)OCCO4)C2)cc1 (centres undefined) | – | – | – | – | – | ·
COC(=O)c1ccccc1NC(=O)n1cc(C)cn1 | – | – | – | – | 32µM | –
COc1cc2cc(C(=O)O)n(C)c2c(OC)c1OC | – | – | – | – | 13µM | –
Cc1cccc(OC(=O)c2cc(-c3ccc4c(c3)OCCO4)on2)c1 | – | · | – | – | 25µM | ·
CC(Oc1ccccc1)C(=O)Nc1cccc(-c2nc3ccccc3[nH]2)c1 (centres undefined) | – | – | – | ? | 35µM | ?
Fc1ccc(-n2cc(CNCCc3cccnc3)c(-c3ccccc3Cl)n2)cc1 | –[0.307 µM] | – | – | –[0.307 µM] | 28µM | –
COc1cccc(C(=O)NCCSc2ccc(F)cc2)c1 | –[7.66 µM] | – | – | –[7.66 µM] | · | –
CC(C)NC(=O)c1ccc(CSCc2ccccc2Cl)o1 | – | – | – | 8.9µM | · | –
Cc1ccc(N2C(=O)N(CC(=O)Nc3ccc(C)c(C)c3)C(=O)C2C)cc1 (centres undefined) | – | – | – | 10µM | – | –
CCOc1ccc(-c2nc(C#N)c(N3CCCCCC3)o2)cc1 | – | – | – | ? | – | –
Oc1cccc(/C=N/Nc2cc(N3CCOCC3)nc(N3CCOCC3)n2)c1 | – | – | – | 3.5µM | – | –
CCOc1ccc(N(Cc2cc3ccc(C)cc3[nH]c2=O)S(=O)(=O)c2ccccc2)cc1 | ? | – | – | ? | 31.6µM | –
Cc1cccc(C(=O)NCCCN(C)CC(F)(F)F)n1 | · | · | -31 | · | · | ·
CCOC(=O)c1n[nH]n2c1nc(=O)c1ccccc12 | – | – | – | – | · | –
COc1ccc(Cl)cc1NC(=O)C[n+]1ccccc1 | – | – | – | – | – | ·
CC(C)c1ccc(NC(=O)CCC(=O)NCc2ccco2)cc1 | – | – | – | ? | – | –
Cc1cc(C(=O)Nc2c(C)n(C)n(-c3ccccc3)c2=O)on1 | – | – | – | – | – | –
COc1ccccc1NC(=S)NCCSc1ccc(C)cc1 | ? | – | – | 11.2µM | – | –
Cc1cc(=O)oc2c(C)cc(C(C)(C)C)cc12 | – | – | – | – | · | ·
CC1CC(C)CN(C(=O)c2ccc3c(c2)C(=O)c2ccccc2-3)C1 (centres undefined) | · | · | – | · | · | ·
CCOC(=O)c1ccccc1NC(=O)c1cnc(N2CCOCC2)c2ccccc12 | – | · | – | – | 32µM | ·
COc1ccc(Nc2ncc(C(=O)N3CCN(c4cccc(Cl)c4)CC3)c3ccccc23)cc1 | – | – | – | 8.9µM | ? | ·
CC(=O)c1cc2c(C)c(C(=O)c3ccccc3)oc2cc1O | – | – | – | – | – | –
Cc1ccc(OCCCn2c(C3CC(=O)N(c4cccc(Cl)c4)C3)nc3ccccc32)c(C)c1 (centres undefined) | – | · | – | ? | – | ·
SMILES | GLP1R cytotox | GLP-1R agonist | LDHA inh | GLP-1R inv ag | ClpP mod | p53 reactivator
Cc1cc(C)cc(OC(=O)c2cc(-c3ccc4c(c3)OCCO4)on2)c1 | – | · | – | – | 32µM | ·
CC[C@]12c3[nH]c4ccc(Cl)cc4c3CCN1C(=O)[C@@H](CC(=O)NCc1cccc(C(F)(F)F)c1)C[C@@H]2C(=O)N1CCN(C(=O)c2ccco2)CC1 | ? | – | – | 10µM | – | –
CN1CCCCCC1=Nc1ccc([N+](=O)[O-])cc1 | – | – | – | ? | 11µM | ·
Cc1ccc(NC(=O)CSCC(=O)OC(C)C(=O)Nc2ccc(S(N)(=O)=O)cc2)c(C)c1 (centres undefined) | – | – | -44 | – | · | –
c1ccc(CSc2nnc(-c3cccs3)o2)cc1 | – | – | – | – | – | ?
CCOC(=O)C1CCC(CN(Cc2ccc(OC)cc2)S(=O)(=O)c2ccc(F)c(C(=O)Nc3c(C)cccc3C)c2)CC1 (centres undefined) | – | · | – | 2µM | – | ·
CCc1ccc2oc(C(=O)Nc3nc(-c4ccccc4)ns3)c(C)c2c1 | – | · | – | – | 25µM | ·
COc1ccc(S(=O)(=O)N2CCCCC2)cc1C(=O)N1CCCCCC1 | – | – | – | – | 14µM | ·
COc1ccccc1-[n+]1c(C)cc(/C=C2\Sc3ccccc3N2C)cc1C | – | – | – | 2.5µM | – | ?
COc1ccccc1N1CCN(Cc2cc(Br)c(O)c3ncccc23)CC1 | 1.12µM | – | – | ? | – | –
CC(C)(C)c1ccc(NC(=O)COC(=O)C2(C)CC2(Cl)Cl)cc1 (centres undefined) | – | – | – | 3.5µM | – | –
Brc1ccc(-c2cnc(-c3cccs3)o2)cc1 | – | – | – | ? | 32µM | ?
CCC(=O)N(CCc1ccccc1)Cc1cc2cc(OC)ccc2[nH]c1=O | – | – | – | ? | – | –
CN(c1ccccc1)S(=O)(=O)c1cccc(NC(=O)COc2ccccc2)c1 | – | – | – | ? | – | –
COc1ccc(CCNc2oc(COc3ccc(F)cc3)nc2C#N)cc1 | – | – | – | ? | – | –
Cc1ccc2[nH]c3c(=O)n(N)c(C)nc3c2c1 | – | – | – | – | · | –
CCc1ccc(CN(C)C(=O)c2cc(COc3c(F)cccc3F)on2)cc1 | – | – | – | ? | · | –
Cc1ccccc1NC(=O)COC(=O)C1(C)CC1(Cl)Cl (centres undefined) | – | – | – | – | · | –
CC(=O)Nc1ccc(C(=O)OCC(=O)N2CCN(C(=O)c3ccco3)CC2)cc1 | – | – | – | – | – | –
O=C(CS(=O)(=O)c1ccccc1)Nc1ccc(Cl)cn1 | – | – | – | – | – | –
COCCN(C(=S)Nc1c(C)cc(C)cc1C)C(C)c1cccs1 (centres undefined) | ? | – | – | ? | – | –
C/C(=N/NC(=O)c1ccc2c(c1)OCO2)c1ccc(Br)s1 | – | – | -33 | – | – | –
Cc1n[nH]c(C)c1S(=O)(=O)N1CCCC(C(=O)Nc2ccc(Cl)cc2)C1 (centres undefined) | – | – | – | ? | – | ·
CCCC1=Nc2cc(C(=O)NCCOC)ccc2Sc2ccccc21 | ? | · | – | 2.2µM | – | ·
O=C(CNC(=S)N(CCCN1CCOCC1)Cc1cccs1)NCc1ccccc1 | – | – | – | – | – | –
COc1ccccc1-c1cnc(C(O)c2cc(C)c(OC)c(C)c2)[nH]1 (centres undefined) | – | – | – | ? | – | ·
